assay: caspase-8 TRAIL sensitization, hit retest, confirmation, cell-based, NB7+caspase-8, with/without TRAIL, luminescence panel (AID 651596); conditions: NB7 neuroblastoma + caspase-8, without TRAIL, luminescence viability, without TRAIL, mean of runs, at 10 µM

Compound | activity [%]
O=C(N/N=C/c1cccs1)c1n[nH]c2c1CCCC2 | 84.2
Cc1ccccc1OCC(O)CNC1CCC(NCC(O)COc2ccccc2C)CC1 (stereo not given) | 99.8
c1cc2c(cc1C1=NNC(=NC3CC3)SC1)OCCO2 | 90.9
CCOC(=O)c1cnc(Nc2nc3ccccc3o2)nc1C | 91.1
Cc1ccc2nc(NC(=O)c3ccccn3)sc2c1 | 93.7
CCOc1ccc(-c2ccc(SC)nn2)cc1 | 95.1
Cc1cccc(/C=N/Nc2ccc3ccccc3n2)c1 | 78.5
CN1CCN(c2ccc(-c3ccc4ccccc4n3)cc2)CC1 | 84.3
Cc1cc(C(=O)CN2C(=O)c3ccccc3S2(=O)=O)c(C)n1CC1CCCO1 (stereo not given) | 89
O=C1c2cccc3cc([N+](=O)[O-])cc(c23)C(=O)N1CCN1CCCC1 | 67.3
Cc1cc(C(=O)COC(=O)c2ccccc2O)c(C)n1Cc1cccs1 | 95.5
O=c1c(Cl)c(N2CCCCC2)cnn1-c1nc2ccccc2[nH]1 | 96.5
C(=NN1CCCCCC1)c1ccc2ccccc2n1 | 94.3
CC(=O)c1cccc(-c2ccnc3c2CC(C(=O)Nc2cccc(NS(C)(=O)=O)c2)O3)c1 (stereo not given) | 73.6
COc1ccc(/C=C/c2nc3ccccc3n2C)cc1 | 97.1
C(=NNc1ccc2ccccc2n1)c1ccccn1 | 86
O=C(NCCc1ccccc1F)c1ccc2c(c1)OCCO2 | 91
C=CCn1c(C)cc(C(=O)CN2C(=O)c3ccccc3S2(=O)=O)c1C | 91.4
CN(C)CCCN(C(=O)c1ccc(S(=O)(=O)N2CCc3ccccc3C2)cc1)c1nc2ccc(F)cc2s1 | 17.1
O=C(Cn1ncc(Cl)c(Cl)c1=O)N1CCc2ccccc21 | 99.6

Compound | activity [%]
C(=N\Nc1nc2ccccc2[nH]1)/c1ccccn1 | 95.6
O=C(CCl)Nc1ccccc1Sc1ccc(Cl)cc1 | 99.5
CCc1ccc(C(=O)Nc2nc3ccccc3[nH]2)cc1 | 98.5
COCCn1c(C)cc(C(=O)COC(=O)c2cccc(O)c2)c1C | 87.7
C/C(=N\NC(=O)c1n[nH]c2c1CCC2)c1cccs1 | 76.2
CC(=O)n1cc(N(C(=O)CCl)c2ccc(C)cc2)c2ccccc21 | 99.7
C=C1CC2(OC1=O)c1ccccc1CCc1ccccc12 | 99.3
NC(C(=O)O)C1ON=C(Cl)C1O (stereo not given) | 88.3
COc1ccc(N(C(=O)CCl)C(C(=O)NC2CCCCC2)c2cccnc2)cc1 (stereo not given) | 98.7
CC1=CC2C(C(O)CC3(C)C2CC(C)C32OCOC23COCO3)C2(C)C/C(=C\O)C(=O)C=C12 (stereo not given) | 98.1
COc1ccc(OCc2cccc(C(=O)O)c2)cc1 | 55.2
O=C(Nc1ccccn1)c1cc2ccccc2o1 | 89.6
O=C(CN1C(=O)c2ccccc2S1(=O)=O)c1ccc2c(c1)OCCCO2 | 94.1
Cc1ccc(C(=O)Nc2ncc([N+](=O)[O-])s2)cc1 | 62.8
CCOc1ccc(NC(=O)c2ccccn2)cc1 | 89.9
COc1cccc(NC(=O)c2nc(S(C)(=O)=O)ncc2Cl)c1 | 19.6
CC(C)(C)C(=O)Nc1ccc(NC(=O)c2ccco2)nc1 | 98.5
C/C(=N/NC(=O)c1cc(C2CC2)[nH]n1)c1cccs1 | 70.8
Cc1ccccc1-c1nc(-c2ccccn2)no1 | 86.8
OCC1OC(n2ccc3c(NO)ncnc32)C(O)C1O (stereo not given) | 99.1

From PubChem BioAssay
